The structures appear in SMILES notation. Among all 200,000 compounds or so, about 18,000 (9%) were called active. The sample as a whole holds a higher share of actives than the screen did. Values without a mark were called inactive. Cut-off read from the data, not from the text of the source: active = inhibition above about 50%; inactive = the rest.

This assay in a line: Leishmania major promastigote growth inhibition, primary screen (AID 1063).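 Note: promastigotes grown with compound for 44 hours at 28 °C.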 The conditions noted are these: Leishmania major promastigotes, resazurin fluorescence viability; at 10 µM; active compounds read high. Background: Alamar Blue is a resazurin reagent that responds to reducing activity.
Usually inhibition stands for the drop in the measured response relative to a control, in per cent. As for `Cc1ccc2[nH]c3c(c2c1)CN(C(=O)CN1CCN(c2ccccc2)CC1)CC3`, the inhibition is 69.5% (active).

Regarding `O=C1/C(=C\c2ccsc2)NC(=S)N1c1ccccc1`, the inhibition was -4.28%.

With `COC(=O)c1cc(NC(=O)CN2CCN(C(C)=O)CC2)cc(C(=O)OC)c1`, the inhibition is 2.15%.

As to `CC(=O)NC(NC(=S)Nc1c(C)n(C)n(-c2ccccc2)c1=O)C(Cl)(Cl)Cl` (stereo not given), the inhibition is -10.3%.

Turning to `Cc1nc2sc3c(c2c(=O)n1NC(=O)CCl)CCCC3`, the inhibition is -0.99%.

With `O=C(N/N=C/c1ccc(O)cc1)/C(=C/c1ccc([N+](=O)[O-])cc1)NC(=O)c1ccccc1`, the inhibition is -2.54%.

As for `Cc1ccccc1NS(=O)(=O)CCCCC(Cl)(Cl)Cl`, the inhibition is 5.47%.

Turning to `N#C/C(=C/c1ccc(N2CCOCC2)o1)C(=O)N1CCOCC1`, the inhibition was 54.5% (active).

On to `O=C(Cc1ccc(Cl)cc1)NCc1nc(-c2ccccc2)no1`, for which the inhibition is -1.26%.

Take `Cc1cc(C)cc(OCC(=O)Nc2ccc(S(=O)(=O)Nc3ccccn3)cc2)c1`: the inhibition is 7.3%.

On to `CCOc1ccccc1/C=N/NC(=O)CNC(=O)COc1ccccc1`, for which the inhibition was -1.93%.

For `Cc1cc2ccccn2c1C(=O)c1cccc(S(=O)(=O)N2CCOCC2)c1`, the inhibition was 15.2%.

As for `S=C(NCC1CCCO1)N1CCN(c2ccc(Cl)c(Cl)c2)CC1` (stereo not given), the inhibition was 17.8%.

With `C/[N+]([O-])=C\c1ccc([N+](=O)[O-])o1`, the inhibition is 98.5% (active).

`O=C(Nc1ccccc1F)c1ccc(Cn2cc(Br)cn2)cc1`: the inhibition is -6.11%.

`COC(=O)Cn1c2ccc(C)cc2c2nc(C)sc21`: the inhibition was -6.29%.

For `CCn1cc(CN2CCCC(CNS(=O)(=O)Cc3ccccc3)C2)cn1` (stereo not given), the inhibition was 50.3% (active).

Turning to `c1ccc(C2=Nc3cccc4cccc(c34)N2)cc1`, the inhibition is 19.1%.

As for `COc1cccc(-n2c(=S)sc3c(=O)n(-c4ccccc4OC)c(SCC4OCCO4)nc32)c1`, the inhibition is 19.1%.

Turning to `CN(C)c1nc(N)nc(Cn2nnc(-c3ccc(C(F)(F)F)cc3)n2)n1`, the inhibition was -9.02%.

Regarding `CCCCN(C)C(=O)c1ccc2c(c1)N(CC)C(=O)c1ccccc1S2(=O)=O`, the inhibition is -6.56%.

As for `Cc1cccc(NC(=O)CN2C(=O)c3ccccc3C2=O)c1C`, the inhibition was -7.46%.

Turning to `CC(Sc1nnnn1C)C(=O)NC(=O)NC1CCCCC1` (stereo not given), the inhibition is -2.91%.

For the molecule `Fc1ccc2[nH]c3c(N4CCSCC4)ncnc3c2c1`, the inhibition is 35.5%.

For `CCOC(=O)N1CCN(C(=S)Nc2ccc(C)cc2C)CC1`, the inhibition was -7.01%.

Turning to `CCc1ccc(C(=O)OCC(=O)NCC(F)(F)F)cc1`, the inhibition is 4.83%.

Consider `Cc1cccc(C)c1NC(=O)CSc1ccc([N+](=O)[O-])cn1`, for which the inhibition is -1.31%.

As for `COc1ccc(S(=O)(=O)Nc2cccnc2)c(Cl)c1Cl`, the inhibition was 1.47%.

On to `CCOc1cc(N2CCOCC2)c(OCC)cc1NC(=O)C1=NN(c2cccc(C)c2)C(=O)CC1`, for which the inhibition is 13.6%.

For the molecule `NC(=O)N1CCc2ccccc21`, the inhibition was -6.03%.

Take `CC(C)(C)NC(=O)NC(=O)CN1CCC(Cc2ccccc2)CC1`: the inhibition was -1.19%.

On to `COc1ccc2oc(=O)c(C(=O)N3CCCC3)cc2c1`, for which the inhibition was -7.26%.

Regarding `CCOc1ccc(NC(=O)CCS(=O)(=O)c2ccc3c(c2)CCCN3C(=O)CC)cc1`, the inhibition is 62.8% (active).

For the molecule `CCCCN1C(=S)NC[C@@H]1C(C)CC` (stereo not given in full), the inhibition is -1.31%.

As for `CN(C)S(=O)(=O)c1cccc(NC(=O)COC(=O)c2cc(=O)[nH]c(=O)[nH]2)c1`, the inhibition was -5.88%.

As to `Cc1ccc(C(=O)NC(=S)Nc2ccccc2C)cc1`, the inhibition was 0.17%.

Take `CCc1ccccc1NC(=O)/C(=C/c1ccccc1)c1ccccc1`: the inhibition was 66% (active).

Turning to `Cc1ccc(C(=O)N2CCCC(c3ccccc3)=N2)cc1`, the inhibition was 16.1%.

On to `O=C(CCc1nnc(CCCCc2ccccc2)o1)NC(c1cccnc1)C(F)(F)F` (stereo not given), for which the inhibition is 11.3%.

Regarding `COc1cc(N2C(=O)c3ccccc3C2=O)c(Cl)cc1C(=O)OCC(=O)N1CCOCC1`, the inhibition was 16.7%.

With `CC(C)OCCCNC(=O)c1cc(Sc2ccc(F)cc2)nc2ccccc12`, the inhibition was 50.2% (active).

For the molecule `CCOc1ccc(NS(=O)(=O)c2ccc(C)c(C(N)=O)c2)cc1`, the inhibition was -2.88%.

`Cc1csc(NC(=S)Nc2cccc(Cl)c2)n1`: the inhibition is 9.23%.

On to `CSc1ccc(CN(C)CC(=O)NCc2ccc(F)cc2)cc1`, for which the inhibition was -5.11%.

Take `OC(COc1cccc2ccccc12)CN1CCN(c2ccccn2)CC1` (stereo not given): the inhibition was -1.28%.

As for `Cc1ccc(-c2nc(-c3cccnc3)sc2CC(=O)Nc2ccc(C)c(Cl)c2)cc1`, the inhibition is 78.2% (active).

`CC(Nc1ccccc1)c1cccnc1` (stereo not given): the inhibition was 12.1%.

In the case of `CCn1c(CNc2ccc(OC)cc2)nnc1SCC(=O)c1ccc(OC)cc1`, the inhibition was 70.5% (active).

For `COC(=O)c1sc2ncccc2c1OCc1ccc(Cl)cc1Cl`, the inhibition is -2.34%.

Take `O=C(COC(=O)c1ccccc1)Nc1cccc(S(=O)(=O)N2CCOCC2)c1`: the inhibition is -3.29%.

Regarding `COc1ccc(C(=O)NC2CCN(C(=S)NCCc3ccccc3)CC2)cc1`, the inhibition was -3.89%.

`O=C(CN1C(=O)c2cccc3cccc1c23)Nc1ccccc1`: the inhibition is -9.01%.

For the molecule `O=C(CCSc1ccccc1)N1CCN(c2ccccc2F)CC1`, the inhibition was -5.13%.

Turning to `COc1ccc(C(C[N+](=O)[O-])n2nc(C)cc2C)cc1` (stereo not given), the inhibition was 100% (active).

As for `O=C(CSc1cccc[n+]1[O-])c1ccc(-c2ccccc2)cc1`, the inhibition is -8.44%.

Turning to `COc1ccc(C(=O)N/N=c2\oc3ccccc3cc2C(N)=O)cc1`, the inhibition is 10.2%.

`Cc1ccc(S(=O)(=O)c2c(N)n(C)c3nc4ccccc4nc23)cc1`: the inhibition is 99.1% (active).

Regarding `COc1ccc(NC(=S)NCCNC(C)=O)cc1`, the inhibition was -3.38%.

As to `CCc1cc2c(=O)c(-c3nc4ccccc4n3C)c(CCCC(=O)O)oc2cc1OC(=O)C(C)(C)C`, the inhibition was -1.6%.

`CCOc1ccc(-n2cnnn2)cc1S(=O)(=O)N1CCC(C)CC1C` (stereo not given): the inhibition is -5.29%.

As to `CN(CC(=O)NCCc1ccccc1)S(=O)(=O)c1cnc[nH]1`, the inhibition is 57.7% (active).

With `COc1ccc(-c2csc3ncnc(Oc4ccc5c(C)cc(=O)oc5c4)c23)cc1`, the inhibition is 16.6%.

For `CN1CCN(c2ccc([N+](=O)[O-])c(Sc3nc4ccccc4[nH]3)c2)CC1`, the inhibition was 57% (active).

For the molecule `Cc1ccc(S(=O)(=O)c2ccc(Oc3ccccc3)cc2)cc1`, the inhibition is -3.38%.

Regarding `CN1CCN(CC(=O)Nc2cccc([N+](=O)[O-])c2)CC1`, the inhibition was -5.42%.

Regarding `CCCC1CCC(=NNC(=S)NCCc2ccccc2)CC1` (stereo not given), the inhibition is -9.55%.

For `COc1ccc(Br)cc1CN1CCN(C(=O)c2cccc(OC)c2OC)CC1`, the inhibition is 0.16%.

Take `CCS(=O)(=O)N1Cc2ccccc2CC1C(=O)Nc1nc2ccc(F)cc2s1` (stereo not given): the inhibition was 19.1%.

Regarding `Cc1ccc(C)c(NC(=O)CCC(=O)N/N=C2/CC(=O)CC(C)(C)C2)c1`, the inhibition was -2.4%.

As to `CC(=O)N(CCCN(C)C)c1nc2ccc(C)cc2s1`, the inhibition was -6.81%.

`O=C(NCCCn1ccnc1)c1cc(-c2ccccc2)on1`: the inhibition is 2.53%.

With `CCOC(=O)CSc1nc2ccc(C)cc2[nH]1`, the inhibition was -4.89%.

As for `CCOc1ccccc1C1CC(c2ccccc2)Nc2nc(N)nn21` (stereo not given), the inhibition is -1.13%.

As for `N#Cc1ccc(CSc2nnc3ccccn23)cc1`, the inhibition was -3.72%.

In the case of `CN(C)S(=O)(=O)c1cc(NC(=O)CN2C(=O)NC3(CCCc4ccccc43)C2=O)ccc1Cl` (stereo not given), the inhibition is 57.4% (active).

As for `Cc1ccc(OCCCC(=O)N2CCOCC2)c(C)c1`, the inhibition is -2.9%.

With `O=C1NC(c2cccc(Cl)c2)Nc2ccccc21` (stereo not given), the inhibition is -1.93%.

On to `COc1ccc(/C=N/NC(=O)c2cccc(C(F)(F)F)c2)cc1`, for which the inhibition was 12%.

For the molecule `CC1CCCCN1C(=S)NCc1ccccc1` (stereo not given), the inhibition is -0.34%.

With `COc1ccc(CN2CCN(Cc3cn(C)nc3-c3ccccc3)CC2CCO)c(C)c1C` (stereo not given), the inhibition was -0.96%.

As to `COc1ccccc1-c1nnc(NC(=O)c2cccc(N3C(=O)CCC3=O)c2)o1`, the inhibition is -4.87%.

For the molecule `COc1ccc(C2C(C#N)=C(N)Oc3n[nH]c(C)c32)cc1CN1CCN(c2ccc(F)cc2)CC1` (stereo not given), the inhibition is 60.8% (active).

Take `O=C(CSc1ccsc1[N+](=O)[O-])N1CCCCC1`: the inhibition is 14.2%.

Regarding `Cc1cccc(-n2c(Cc3cc(=O)[nH]c(=O)[nH]3)nnc2SCC(=O)Nc2cccc(C(F)(F)F)c2)c1`, the inhibition is -1.75%.

For the molecule `C/C(=N\NC(=O)Cc1ccc(Cl)cc1)c1ccccn1`, the inhibition was 100% (active).

In the case of `O=C(Nc1cccnc1)c1cccc(S(=O)(=O)N2CCCC2)c1`, the inhibition is -5.74%.

In the case of `Cc1cccc(NC(=S)N2CCC(O)CC2)c1C`, the inhibition was -2.49%.

As to `OC(COCCC12CC3CC(CC(C3)C1)C2)CN1CCCCC1` (stereo not given), the inhibition is 92.4% (active).

Regarding `CCN(CC)c1ccc(/C=N/Nc2nc(C)cc(C)n2)c(O)c1`, the inhibition was 99.8% (active).

Consider `Cn1c(=NC(=O)c2ccc3c(c2)OCCO3)sc2cc(S(C)(=O)=O)ccc21`, for which the inhibition is -9.12%.

As for `CC(C)N1CCC(NC(=O)Nc2ccccc2)CC1`, the inhibition was -2.35%.

`Cc1ccc(S(=O)(=O)N2CCOCC2)cc1C(=O)OC1CCCCC1=O` (stereo not given): the inhibition was 1.9%.

Turning to `COc1cccc(/C=C2\SC(=N)N(c3ccc(F)cc3)C2=O)c1`, the inhibition is 5.76%.

For `Cc1ccc(NC(=O)CN2CCC3(O)CCCCC3C2c2ccc3c(c2)OCO3)c(C)c1` (stereo not given), the inhibition was 89.1% (active).

Consider `CCc1cccc(C)c1NC(=S)N(CCCN1CCN(C)CC1)Cc1cccs1`, for which the inhibition was 22.3%.

With `Cc1onc(C(=O)NN)c1C(=O)N1CCN(C(c2ccccc2)c2ccccc2)CC1`, the inhibition was -5.09%.

On to `CN(C)/C=C(/C(=O)c1ccc(F)cc1)S(=O)(=O)c1ccc(F)cc1`, for which the inhibition is -1.08%.

For `CN1CCN(c2nc(Nc3ccc(O)cc3)nc3ccccc23)CC1`, the inhibition is 99.9% (active).

For `O=[N+]([O-])c1ccccc1N/N=C1\CCc2ccccc21`, the inhibition was -1.95%.

For `CCc1cc2cc(OC)ccc2nc1SCC(=O)Nc1cc(OC)c(OC)cc1C(=O)O`, the inhibition was -7.93%.

The values above are taken from PubChem BioAssay AID1063 (University of Pittsburgh Molecular Library Screening Center, 2008).
